Only some compounds are listed: those with a hit (about 1.2% of all), similar ones and a draw of the others.
TLR9-MyD88 block: inhibitors of TLR9-MyD88 association in cells, primary screen, cell-based, CHO, BLA complementation, fluorescence; AID 504734, 2011; 340,000 compounds, 0.21% hits; inhibition, % at 4.98 µM; CCF4 FRET ratio;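 active means inhibition above the mean over all tested compounds plus 3 SD, cut at about 21% in these data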
ABHD5-PLIN5 inh: ABHD5-PLIN5 interaction inhibitors, primary screen, cell lysate, split luciferase complementation, luminescence; 360,000 compounds, 0.78% hits; AID 602281, 2012; inhibition, % at 4 µM; Split G. princeps luciferase complementation, 4 h; Perilipin-5 (Homo sapiens) + 1-acylglycerol-3-phosphate O-acyltransferase ABHD5 (Homo …;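 active means inhibition above the mean inhibition across every tested compound plus 3 SD, cut at about 22% in these data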
Target sequence (Q00G26 whole entry, looked up): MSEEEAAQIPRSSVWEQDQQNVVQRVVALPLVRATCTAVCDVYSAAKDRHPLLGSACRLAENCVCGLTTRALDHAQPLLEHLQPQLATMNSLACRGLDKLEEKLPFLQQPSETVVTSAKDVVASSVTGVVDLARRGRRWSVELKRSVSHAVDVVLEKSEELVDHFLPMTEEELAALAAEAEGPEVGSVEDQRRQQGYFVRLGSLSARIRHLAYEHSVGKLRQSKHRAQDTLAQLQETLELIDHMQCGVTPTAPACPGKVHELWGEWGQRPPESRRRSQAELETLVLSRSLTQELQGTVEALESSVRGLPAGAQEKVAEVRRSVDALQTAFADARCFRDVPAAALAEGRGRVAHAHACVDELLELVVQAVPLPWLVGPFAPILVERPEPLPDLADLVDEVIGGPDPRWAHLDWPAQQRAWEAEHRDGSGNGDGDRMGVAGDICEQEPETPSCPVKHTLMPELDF
Target sequence (Q8WTS1 whole entry, looked up): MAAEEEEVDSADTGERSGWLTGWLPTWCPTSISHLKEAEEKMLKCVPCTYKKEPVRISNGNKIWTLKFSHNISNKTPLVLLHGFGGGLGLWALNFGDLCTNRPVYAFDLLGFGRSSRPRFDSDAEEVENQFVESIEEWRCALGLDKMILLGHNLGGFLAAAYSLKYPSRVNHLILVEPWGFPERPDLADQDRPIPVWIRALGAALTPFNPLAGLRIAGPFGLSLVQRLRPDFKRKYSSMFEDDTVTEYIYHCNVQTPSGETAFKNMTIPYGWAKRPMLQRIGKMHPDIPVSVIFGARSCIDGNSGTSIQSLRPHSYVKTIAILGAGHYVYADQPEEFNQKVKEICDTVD
TLR4 MyD88 comp: inhibitors of TLR4-MyD88 association in cells, primary screen, cell-based, HeLa CL3-4, BLA complementation, FRET ratio; HeLa CL3-4 TLR4/MyD88 BLA complementation; Toll-like receptor 4 (Homo sapiens) + Myeloid differentiation primary response protein …; AID 861, 2007; inhibition, % at 8.4 µM; 200,000 compounds, 0.18% hits; in the data active means inhibition above about 25%
NOD2 RIPK2 PPI: NOD2-RIPK2 binding disruptors in cells, primary screen, fluorescence, CHO cells, BLA complementation. inhibition, % at 4.98 µM. Receptor-interacting serine/threonine-protein kinase 2 (Homo sapiens), O43353. CCF4 ratio. AID 624267, 2012. 360,000 compounds, 0.38% hits; in the data active means inhibition above about 21%
Large screens that a line does not name were inactive; ! = a repeat was not active.

COc1ccc(C(=O)N/C(=C/c2cccs2)c2nc3ccccc3[nH]2)cc1OC	none
CCOc1ccc(CCN2C(=S)N([C@@H](Cc3ccc(O)cc3)CN3CCC[C@@H]3CN3C(=S)NC[C@@H]3CC(C)C)C[C@@H]2Cc2ccc(O)cc2)cc1	ABHD5-PLIN5 inh 34 (no result: TLR9-MyD88 block, TLR4 MyD88 comp)
COc1ccc2cc(C(=O)/C=C/c3cc(OC)c(O)c(OC)c3)ccc2c1	none (no result: TLR4 MyD88 comp)
C#CCOCCOCCOCCNc1nc(N2CCN(C(=O)[C@H](Cc3ccc(O)cc3)n3cc([C@@H](N)C(C)CC)nn3)CC2)nc(N2CCN(C(=O)[C@H](Cc3cc4ccccc4[nH]3)n3cc([C@@H](N)C(C)CC)nn3)CC2)n1 (stereo partly drawn)	ABHD5-PLIN5 inh 25
CC(C)C[C@@]12C(=O)N(c3cccc(F)c3)C(=O)N1[C@H](c1ccc(F)cc1)[C@@H]1C(=O)N(C3CCCCC3)C(=O)[C@@H]12	none (no result: TLR4 MyD88 comp)
CCN1CCN(Cc2ccc(NC(=O)c3ccc(C)c(NC(=O)C(=O)c4c[nH]c5ccccc45)c3)cc2C(F)(F)F)CC1	ABHD5-PLIN5 inh 30! (no result: TLR4 MyD88 comp)
CCN(CC)S(=O)(=O)c1ccc(N2CCN(S(=O)(=O)c3ccccc3)CC2)nc1	none (no result: TLR4 MyD88 comp)
O=C(CSC1=NS(=O)(=O)c2cc(Cl)ccc2N1)c1ccc(Cl)cc1	none (no result: TLR4 MyD88 comp)
CCN1CCN(Cc2ccc(NC(=O)c3cc(NC(=O)C(=O)c4c[nH]c5ccccc45)cc(OC)c3)cc2C(F)(F)F)CC1	ABHD5-PLIN5 inh 22! (no result: TLR4 MyD88 comp)
COc1ccc(NC(=O)/C(Cl)=C(/Cl)S(=O)(=O)Cc2ccc(C)cc2)cn1	TLR9-MyD88 block 27, ABHD5-PLIN5 inh 64, NOD2 RIPK2 PPI 75
Nc1c(C(=O)NCc2ccc(Cl)cc2)sc2nc3c(c(C(F)(F)F)c12)CCC3	none
CC(=O)c1ccc(NC(=O)CSc2nnc(-c3ccco3)c(-c3ccco3)n2)cc1	ABHD5-PLIN5 inh 23
Oc1ccc(C[C@H]2CN([C@@H](Cc3ccc(O)cc3)CN3CCC[C@@H]3CN3C(=S)NC[C@@H]3Cc3ccccc3)C(=S)N2CCc2ccccc2)cc1	ABHD5-PLIN5 inh 27 (no result: TLR9-MyD88 block, TLR4 MyD88 comp)
CC(C)(C)OC(=O)N[C@@H](Cc1ccccc1)c1nnc(SCC(N)=O)o1	none (no result: TLR4 MyD88 comp)
C[C@@H](NC(=O)[C@@H]1Cc2ccccc2CN1C(=O)OC(C)(C)C)C(=O)NCc1ccco1	none (no result: TLR4 MyD88 comp)
CC(C)c1ccc(NC(=O)c2ccc(-c3ccnn3C)c3ccoc23)cc1	none (no result: TLR9-MyD88 block, TLR4 MyD88 comp)
COc1ccc(CCNCC(O)Cn2c3ccccc3c3ccccc32)cc1OC (stereo not drawn)	ABHD5-PLIN5 inh 22
O=C(C[n+]1ccc(C(=O)N/N=C/c2ccc(OCc3ccccc3)cc2)cc1)c1ccccc1	ABHD5-PLIN5 inh 26
COc1cc(/C=C/C(=O)c2ccc(NS(=O)(=O)c3ccc(C)cc3)cc2)ccc1OC(F)F	ABHD5-PLIN5 inh 22
CC(C)=C(NC(=O)c1ccccc1)C(=O)NC(Cc1ccccc1)C(=O)O (stereo not drawn)	none (no result: TLR4 MyD88 comp)
O=C(NC(C(=O)N/N=C/c1cc([N+](=O)[O-])ccc1O)c1n[nH]c(=O)c2ccccc12)c1ccccc1 (stereo not drawn)	none (no result: TLR4 MyD88 comp)
CCN(CC)c1ccc(C(=O)NNC(=O)CNC(=O)c2ccco2)cc1	none (no result: TLR4 MyD88 comp)
Cc1cccc(/C=C/C(=O)c2cc(Br)ccc(=O)c2O)c1	ABHD5-PLIN5 inh 23
CC1(C)Cc2c(C#N)c(N3CCN(C(=O)c4ccccc4Cl)CC3)nc(-c3ccco3)c2CS1	ABHD5-PLIN5 inh 29
O=C(CC1C(=O)NCCN1Cc1ccoc1)NCCCn1ncc2ccccc21 (stereo not drawn)	ABHD5-PLIN5 inh 33
CC1(C)S[C@@H]2[C@H](NC(=O)[C@H](N)c3ccccc3)C(=O)N2[C@H]1C(=O)OC1OC(=O)c2ccccc21 (stereo partly drawn)	none (no result: TLR4 MyD88 comp)
CN(C)CCNC(=O)COc1ccc(C23CC4CC(CC(C4)C2)C3)cc1	ABHD5-PLIN5 inh 23
O=C(/C=C/c1ccc2c(c1)OCO2)c1ccc(F)cc1	ABHD5-PLIN5 inh 22
O=C(CS(=O)c1ccc(F)cc1)N1CCOCC1 (stereo not drawn)	none (no result: TLR4 MyD88 comp)
COc1cc(C2C=C(c3cccs3)Nc3ncnn32)cc(OC)c1OC (stereo not drawn)	TLR9-MyD88 block 65, NOD2 RIPK2 PPI 80
C#CCOCCOCCOCCNc1nc(N2CCOCC2)nc(N2CCN(C(=O)[C@H](Cc3cc4ccccc4[nH]3)n3cc([C@@H](N)CC(C)C)nn3)CC2)n1	none
COc1ccc(Cl)cc1NC(=O)CN(C)C(=O)c1ccc(-n2cncn2)cc1	none (no result: TLR4 MyD88 comp)
CCCC(C)Sc1nc2c([nH]1)c(=S)n(C)c(=O)n2C (stereo not drawn)	none (no result: TLR4 MyD88 comp)
CSc1ncc(Cl)c(C(=O)Nc2cccc3ccccc23)n1	none
COc1cccc(C2C(C#N)=C(N)Oc3cc(C)n(Cc4ccco4)c(=O)c32)c1 (stereo not drawn)	ABHD5-PLIN5 inh 22
CN(C)c1nc(=NCc2ccco2)ss1	ABHD5-PLIN5 inh 90 (no result: TLR4 MyD88 comp)
c1coc(-c2nc(-c3ccco3)c(-c3ccco3)nc2-c2ccco2)c1	ABHD5-PLIN5 inh 64
COc1cc(/C=C/C(=O)c2ccc(NS(=O)(=O)c3ccc(C)cc3)cc2)cc(OC)c1O	ABHD5-PLIN5 inh 38
C[C@H](NC(=O)[C@@H]1Cc2ccccc2CN1C(=O)OC(C)(C)C)C(=O)NCc1ccco1	ABHD5-PLIN5 inh 22 (no result: TLR4 MyD88 comp)
O=c1[nH]c2cc3c(cc2cc1CN(Cc1ccccc1)Cc1nnnn1Cc1ccco1)OCCO3	ABHD5-PLIN5 inh 34
CN(C(=O)c1ccc(Br)o1)C1CCCCC1	none (no result: TLR4 MyD88 comp)
C=Cc1ncc(OC)c2c1[nH]c1ccccc12	ABHD5-PLIN5 inh 24 (no result: TLR4 MyD88 comp)
Cc1nn(-c2ccccc2)c(C)c1NC(=O)COc1ccc2ccccc2c1	NOD2 RIPK2 PPI 49
Cc1cccc(CS(=O)(=O)c2nnc([C@H](Cc3ccccc3)NC(=O)OC(C)(C)C)o2)c1	ABHD5-PLIN5 inh 43, NOD2 RIPK2 PPI 65
O=C(COC(=O)CSc1ccc(Cl)cc1)Nc1ccc2[nH]c(=O)[nH]c2c1	none (no result: TLR4 MyD88 comp)
CN(C)c1ccc(/C=C/c2ccc3c4ccccc4ccc3[n+]2-c2ccccc2)cc1	ABHD5-PLIN5 inh 37
CCOC(=O)c1cnc[nH]c1=O	ABHD5-PLIN5 inh 22 (no result: TLR4 MyD88 comp)
CC(OC(=O)c1cccc(N(C)C)c1)C(=O)N1CCc2ccccc2C1 (stereo not drawn)	none (no result: TLR4 MyD88 comp)
Cc1ccc(S(=O)(=O)Nc2nc3ccccc3nc2NCc2ccco2)cc1	ABHD5-PLIN5 inh 25
CC(C)(C)c1ccc(C(=O)Nc2ccc(C(=O)NCc3cccnc3)cc2)cc1	none (no result: TLR4 MyD88 comp)
CSc1nc(N(CCO)CCO)c2sc3nc(-c4ccco4)c4c(c3c2n1)CCC4	ABHD5-PLIN5 inh 22
CCCc1cc(=O)[nH]c(Nc2ccc3c(c2)OCCO3)n1	none
Cc1nnnn1/C(=C\c1ccccc1)C(=O)OCC(=O)Nc1cccc(S(=O)(=O)N(C)C)c1	ABHD5-PLIN5 inh 50 (no result: TLR4 MyD88 comp)
Cc1cc2c(c(=O)n1Cc1cccnc1)C(c1ccccc1)C(C#N)=C(N)O2 (stereo not drawn)	none

From PubChem
